Screening results (PubChem)
CYP2C19 inhib = human CYP2C19 inhibition; AID 778; CYP2C19 Supersomes, luciferin-H EGE luminescence, 30 min; P33261; inhibition, % at 5 µM; actives 21% (n = 96,000);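 active means CYP2C19 inhibition above a set limit at 5 µM in the primary screen, cut at about 50% in these data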
D1 allo mod = allosterically modulates the human D1 dopamine receptor. B-score at 10 µM. actives 5.9% (n = 58,000). HEK293 D1, CRE-luciferase, dopamine EC30 potentiation; actives deviate in either direction;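 active means luminescence count or its row- and column-corrected plate score outside the 99.7% band of the plate's sample wells, on either side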
Target sequence (P21728 whole entry, looked up): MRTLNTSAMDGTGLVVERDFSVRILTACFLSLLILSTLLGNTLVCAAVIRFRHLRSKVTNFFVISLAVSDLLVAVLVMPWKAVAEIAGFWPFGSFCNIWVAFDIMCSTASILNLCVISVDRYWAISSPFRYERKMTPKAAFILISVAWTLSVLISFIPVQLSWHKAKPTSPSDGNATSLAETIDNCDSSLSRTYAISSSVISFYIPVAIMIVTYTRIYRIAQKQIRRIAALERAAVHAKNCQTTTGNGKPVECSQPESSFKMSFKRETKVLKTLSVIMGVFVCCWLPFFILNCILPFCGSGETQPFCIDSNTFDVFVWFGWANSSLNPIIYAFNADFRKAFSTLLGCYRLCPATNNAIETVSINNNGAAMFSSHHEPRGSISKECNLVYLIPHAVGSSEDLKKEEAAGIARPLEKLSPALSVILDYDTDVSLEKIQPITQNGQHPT
CYP2C9 inhib = blocks human cytochrome P450 2C9 | P11712 | CYP2C9 Supersomes, luciferin-H conversion, luminescence | inhibition, % at 5 µM | actives 20% (n = 96,000) | AID 777;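 active means blocking of liver enzyme CYP2C9 beyond about 50% at 5 µM, limit read from the data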
CYP2C19 act = activators of human cytochrome P450 2C19 | recombinant CYP2C19, luciferin-H EGE luminescence; stronger effect = higher value; 0 = fully inhibited enzyme, 1 = untreated enzyme | activation factor at 5 µM | 96,000 tested, under 10 active | AID 1025;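 active means activation factor of at least 2 at 5 µM in the primary screen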
CYP2C9 act = increases human cytochrome P450 2C9 activity; P11712; recombinant CYP2C9, luciferin-H conversion, luminescence; stronger effect = higher value; factor 1 = untreated enzyme, 0 = blocked; activation factor at 5 µM; actives 1.4% (n = 96,000); AID 1024;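 active means activation factor of 2 or more for CYP2C9 at a 5 µM dose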
hDAT+cocaine = modulates human dopamine transporter uptake under cocaine; actives 1.3% (n = 110,000); AID 449768; Q01959; LLC-PK1 hDAT cells, [14C]-dopamine uptake with cocaine IC80; actives deviate in either direction; B-score at 10 µM;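 active means Z score or B-score, a plate-position-corrected score, falls beyond the plate's 99.7% confidence bounds, in either direction; inactive means both scores lie inside the 99.7% bounds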
Hits are given with their value; – = inactive; · = no result shown. Most compounds without a hit are left out; they make up all but 28% or so of the library.

SMILES	CYP2C19 inhib	D1 allo mod	CYP2C9 inhib	CYP2C19 act	CYP2C9 act	hDAT+cocaine
CCCCCCSc1nc2c(c(=O)[nH]c(=O)n2C)n1C	–	–	–	–	–	–
COCCNC(=O)CCCCCNS(=O)(=O)c1ccc(C)cc1	–	–	–	–	–	–
O=C(Cn1ncc2c3ccccc3n(Cc3ccc(F)cc3)c2c1=O)N1CCN(c2ncccn2)CC1	99	·	95	–	–	2.8
Cn1c(=O)oc2cc(S(=O)(=O)N3CCC(C(=O)N4CCc5ccccc5C4)CC3)ccc21	–	·	–	–	–	·
Cc1ccc(CNC(=O)C2CC(c3cc(C(F)(F)F)cc(C(F)(F)F)c3)=NO2)o1 (stereo not drawn)	·	·	·	·	·	–
CCOc1cc(CNCC2CCCO2)cc(Br)c1OCC(N)=O (stereo not drawn)	–	–	–	–	–	–
COc1ccccc1N1CCN(C(=O)c2c(-c3ccccc3Cl)noc2C)CC1	93.9	–	65.1	–	–	–
O=C(NOC(=O)c1ccccc1Cl)c1cccs1	–	·	50.8	–	–	–
CCOc1ccccc1CNC(=O)c1cc2oc3ccccc3c2n1C	–	·	–	–	–	–
COc1ccc(-c2nc(-c3ccccc3)c(-c3cccs3)[nH]2)cc1OC	–	·	–	–	–	–
Fc1cccc(CN2CCN(c3ncccn3)CC2)c1	–	–	–	–	–	–
COc1ccc(CNC(=O)Nc2cccc3ccccc23)cc1	89.3	·	–	–	–	–
CCOC(=O)CN1C(=O)C(Sc2n[nH]c(-c3ccccc3)n2)CCc2ccccc21 (stereo not drawn)	88.7	·	92.9	–	–	–
Cc1ncoc1C(=O)Nc1ccccc1-c1ccccc1	–	–	–	–	–	–
CC(Oc1ccc(Cl)cc1Cl)C(=O)NC1CCSC1=O (stereo not drawn)	93	–	–	–	–	–
COc1ccc(CC(=O)OCc2cc3ccccc3[nH]c2=O)cc1	–	–	–	–	–	–
C/C(=C\C(=O)c1ccccc1)NCc1ccc(F)cc1	–	·	–	–	–	–
CN(C)c1ccc(C2N(c3cccc(Cl)c3)C(=O)C3CCCN32)cc1 (stereo not drawn)	·	–	·	·	·	·
O=C(c1ccc2ccccc2c1)N1CCN(c2ccc(C(F)(F)F)cn2)CC1	–	·	–	–	–	–
COc1cc(NS(C)(=O)=O)c(OC)cc1NC(=O)c1ccccc1	–	–	–	–	2.5	–
CCOc1ccc(C(C)(C)C)cc1S(=O)(=O)N1CC(C)OC(C)C1 (stereo not drawn)	79.2	–	63.0	–	–	–
CCC(C(=O)NC1CCCC1)N(Cc1ccc2c(c1)OCO2)C(=O)c1snc(C(N)=O)c1N (stereo not drawn)	92	–	–	–	–	–
Cc1ccccc1CS(=O)(=O)CCC(=O)NCc1ccccn1	–	–	–	–	–	–
CCn1c(=O)cc(SCC(=O)Nc2cccnc2)c2ccccc21	–	–	–	–	2.4	–
CCc1c(C)nc(N)n2c(SCC(=O)N3CCCC(C)C3)nnc12 (stereo not drawn)	–	–	–	–	–	–
SMILES	CYP2C19 inhib	D1 allo mod	CYP2C9 inhib	CYP2C19 act	CYP2C9 act	hDAT+cocaine
COc1ccc(OC)c(C2=Nn3c(nnc3-c3ccco3)SC2)c1	85.3	·	68.6	–	–	–
CCCCC1=CC2=CC(=O)C(C)(OC(=O)CC)C(=O)C2=CN1CCN1CCOCC1 (stereo not drawn)	·	·	·	·	·	–
CCCCOc1ccc(/C(N)=N/O)cc1	–	–	–	–	–	–
O=c1/c(=C/c2ccccn2)sc2n1CN(c1ccccc1)CN=2	–	·	–	–	–	–
Nc1c(Cl)cc(Cl)cc1C(=O)OCC(=O)NC1CC1	–	·	–	–	2.1	–
COc1ccc(-c2c(S(=O)(=O)c3ccccc3)cnn2-c2ccccc2)cc1	97	·	51	–	–	–
CCCc1oc(C(=O)O)cc1CN1CCOCC1	–	·	–	–	–	–
Cc1onc(-c2ccccc2Cl)c1C(=O)N1CCN(C/C=C/c2ccccc2)CC1	–	–	–	–	–	–
O=C1N=C(N2CCCCC2)SC1=C1CCCC1	–	–	–	–	–	–
CCOC(=O)NC(Nc1sc2c(c1C(N)=O)CCCC2)(C(=O)OCC)C(F)(F)F (stereo not drawn)	–	–	–	–	–	–
Cc1cc(C)c(N2C(=NC(=O)CCCC(=O)O)SC3CS(=O)(=O)CC32)c(C)c1 (stereo not drawn)	–	–	–	–	–	–
Cc1sc2ncnc(NCC3(N4CCOCC4)CCCCC3)c2c1C	–	·	60	–	–	–
